Results as given in PubChem BioAssay AID1619 (SRMLSC, 2009).
Out of some 220,000 compounds screened, about 830 (0.38%) were called active.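 The calls were made as follows: active = compound inhibiting the enzyme by more than half at any dose during confirmatory dose-response retesting; inconclusive = strong single-dose inhibitors picked by rank but not retested; inactive = the rest.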 A selection follows. Measured potencies and affinities stand elsewhere.

Biological target: Leucine aminopeptidase (Plasmodium falciparum (isolate 3D7)) (UniProt Q8IL11)
Assay: P. falciparum M17LAP inhibitors, primary screen, biochemical, fluorogenic H-Leu-NHMec substrate, 1536-well (AID 1619);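 also: plate controls were full reaction with DMSO carrier for no effect and no enzyme background for full effect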
Conditions: recombinant M17LAP, H-Leu-NHMec fluorogenic kinetic assay; at 30 µM; hits give high values

Chain of Leucine aminopeptidase (Plasmodium falciparum (isolate 3D7)) (Q8IL11 whole entry, looked up): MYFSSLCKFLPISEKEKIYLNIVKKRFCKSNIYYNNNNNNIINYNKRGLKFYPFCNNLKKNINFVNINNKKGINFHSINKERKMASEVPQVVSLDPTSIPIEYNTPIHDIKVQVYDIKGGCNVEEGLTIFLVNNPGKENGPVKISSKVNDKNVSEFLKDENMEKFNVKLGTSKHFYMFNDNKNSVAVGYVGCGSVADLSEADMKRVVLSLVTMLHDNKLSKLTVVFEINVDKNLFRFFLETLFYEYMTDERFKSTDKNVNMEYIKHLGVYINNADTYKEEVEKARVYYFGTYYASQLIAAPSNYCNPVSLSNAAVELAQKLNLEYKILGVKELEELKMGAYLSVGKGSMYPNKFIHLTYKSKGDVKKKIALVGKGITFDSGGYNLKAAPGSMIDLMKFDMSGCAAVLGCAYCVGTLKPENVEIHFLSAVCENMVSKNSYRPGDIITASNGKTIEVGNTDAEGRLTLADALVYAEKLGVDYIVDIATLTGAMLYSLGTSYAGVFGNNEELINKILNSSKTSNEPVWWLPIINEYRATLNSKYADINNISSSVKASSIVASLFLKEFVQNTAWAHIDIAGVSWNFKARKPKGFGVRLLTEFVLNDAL

inhibition, inactive:
O=C(NCCN1CCN(c2cccc(Cl)c2)CC1)C1CCCN(S(=O)(=O)c2cnc[nH]2)C1 (stereo unspecified) -4.03%
NC(=O)CN1CCN(c2ccccc2F)CC1 4.96%
C/C(=N/NC(=O)c1cn(-c2cccc(C)n2)cn1)c1ccc(C)cc1 -2.51%
CCOC(=O)c1ccc(-n2c(CN(CC)CC)nc3ccc([N+](=O)[O-])cc3c2=O)cc1 2.23%
Brc1cc2[nH]cnc2c2ccccc12 4.81%
Cn1c(N)c(C(=O)COc2ccc(C#N)cc2)c(=O)n(C)c1=O 7.75%
O=c1c(N2CCOCC2)coc2ccccc12 9.22%
CCCCc1sc(-c2c(C#N)c(N)nc3c2CCCCC3)cc1[N+](=O)[O-] 1.41%
O=C(CN1C(=O)C2C3C=CC(C4CC34)C2C1=O)Nc1cccc2ncccc12 (stereo unspecified) 6.24%
O=C(CN1C(=O)C2C3C=CC(C4CC34)C2C1=O)NCc1ccco1 (stereo unspecified) 1.4%
CCOc1ccc(-n2c(Cc3cc(=O)[nH]c(=O)[nH]3)nnc2SCc2cccnc2)cc1 6.43%
COc1ccc(N2CC(O)(c3ccc(C)cc3)[N+]3=C2CCCC3)cc1 (stereo unspecified) 1.14%
CC(C)OC(=O)c1cc(C(=O)c2cc(Br)ccc2O)coc1=N 0.53%
COCCOC(=O)c1cc(C(=O)c2cc(Cl)ccc2O)coc1=N 12.5%
COC(=O)c1cc(C(=O)c2cc(Cl)ccc2O)coc1=N 10.7%
CC(C)OC(=O)c1cc(C(=O)c2cc(Cl)ccc2O)coc1=N -2.46%
Cn1c(CC(=O)c2ccc(Br)cc2)[n+](C)c2ccccc21 2.42%
Nc1nc(CSc2ncn[nH]2)nc(Nc2ccc(F)cc2)n1 -4.26%
O=S(=O)(c1ccc2c(c1)OCCO2)N1CCC(n2nnc3cc(F)ccc32)CC1 4.13%
CC1(C)CC(=O)c2sc(NS(=O)(=O)c3ccc(Br)cc3)nc2C1 18.8%
CC1(C)CC(=O)c2sc(NS(=O)(=O)c3ccc(F)cc3)nc2C1 48.1%
c1ccc(-c2nc3nc4ccccc4nc3n2Cc2ccco2)cc1 1.08%
COc1ccc(-c2noc(CCCC(=O)N3CCOCC3)n2)cc1 -3.55%
COc1cc(/C=N/N=C2/NC(=O)C(CC(=O)O)S2)ccc1OCc1ccc(Cl)cc1 (stereo unspecified) 23.2%
CCOc1cc(/C=N/N=C2/NC(=O)C(CC(=O)O)S2)ccc1OCc1ccc(Cl)cc1 (stereo unspecified) 5.31%
CCOc1ccc2[nH]c(=O)c(CN(CCO)C(=O)CC)cc2c1 -5.26%
Nc1c(C(=O)c2ccccc2)oc2ccc(Br)cc12 -7.77%
COC(=O)c1oc2ccc(Br)cc2c1NC(=O)c1ccccc1 14.5%
C=CCNCCOc1c(C)cc(C)cc1Cl 20.1%
CC1(C(=O)OCC(=O)Nc2ccccc2)CC1(Cl)Cl (stereo unspecified) 1.25%
CCN(C(=O)Cn1cnc2cc([N+](=O)[O-])ccc2c1=O)C1CCS(=O)(=O)C1 (stereo unspecified) 12.2%
Cc1ccc(-c2nc(N=Nc3ccc(O)cc3)n[nH]2)cc1 12.9%
Oc1ccc(-c2cccc(-c3ccc(O)cc3)n2)cc1 1.28%
CCOc1ccc(/C=C2\SC(=S)N(CCC(=O)O)C2=O)cc1 6.65%
O=C(O)c1ccc(N2C(=O)CC(N3C(=O)/C(=C/c4ccc(Cl)cc4)SC3=S)C2=O)cc1 (stereo unspecified) 6.02%
Cc1ccc(NC(=O)/C=C/c2ccco2)nc1 11.5%
O=C(Nc1ccccc1N1CCCC1)c1ccc([N+](=O)[O-])cc1Cl 9.68%
CCCCN1C(=O)/C(=C/C=C2\SCCN2C)SC1=S -4.21%
CCN1C(=O)/C(=C/C=C2/SCCN2C)SC1=S -8.41%
Cc1ccc(S(=O)(=O)N(CC(=O)Nc2ccccc2C(=O)O)c2ccccc2)cc1 4.48%
Cc1ccc(S(=O)(=O)N(CC(=O)Nc2ccccc2C(=O)O)c2ccccc2C)cc1 2.3%
COc1ccc2sc(C)[n+](C)c2c1 -2.85%
COc1ccc(N2C(=O)c3ccccc3C2=O)cc1 -7.95%
COc1ccc(C(O)(C(=O)NNc2ccc(C)cc2)c2cccs2)cc1 (stereo unspecified) 15.2%
O=[N+]([O-])c1ccc(-c2cc(-c3ccncc3)nc3ccc4ccccc4c23)cc1 -5.09%
CC1=C(O)C(=O)OC1c1c(Cl)cccc1Cl (stereo unspecified) -5.75%
CCCCSc1nc(C)[nH]c1[N+](=O)[O-] -54.3%
Cc1ccc(Nc2ncnc3nc[nH]c23)cc1Cl 6.48%
COc1ccccc1Nc1ncnc2nc[nH]c12 38.3%
Cc1ccc(-c2nnc(SCC(=O)N/N=C/c3c(C)nn(-c4ccccc4)c3C)n2-c2ccccc2)cc1 -0.81%
CC(Sc1ccccc1)C(=O)Nc1ccc(S(=O)(=O)N2CCOCC2)cc1 (stereo unspecified) 11.8%
CC(Sc1ccc(Cl)cc1)C(=O)Nc1ccc(S(=O)(=O)N2CCOCC2)cc1 (stereo unspecified) 1.19%
CCc1ccccc1NC(=O)C1C(c2ccccc2)C1(Cl)Cl (stereo unspecified) -8.78%
O=C(Nc1ccccc1NC(=O)c1c(F)c(F)c(F)c(F)c1F)c1c(F)c(F)c(F)c(F)c1F 8.25%
CC(C)N(Cc1nc(-c2ccc3c(c2)OCO3)no1)Cc1nccn1C -7%
Cc1[nH]nc2c1C1(CCN(Cc3ccccc3)CC1)C(C#N)=C(N)O2 42.9%
CC(C)c1[nH]nc2c1C1(CCN(Cc3ccccc3)CC1)C(C#N)=C(N)O2 30.2%
Cc1sc(NC(=O)c2cccc([N+](=O)[O-])c2)c(C(N)=O)c1-c1ccc(C(C)(C)C)cc1 6.91%
Cc1csc(NC(=O)[C@@H]2CCCN2C(=O)c2cccs2)n1 -1.96%
CC1=C(C(=O)OCc2ccccc2)C(c2ccc(Cl)cc2Cl)NC(=O)N1CCCC(=O)O (stereo unspecified) 0.51%
CC1=C(C(=O)OCc2ccccc2)C(c2ccc(Cl)cc2)NC(=O)N1CCCCCC(=O)O (stereo unspecified) 47.3%
